M1 PAM – human CHRM1 positive allosteric modulation; AID 588819; CHO-K1 hM1, Fluo-8 calcium fluorescence, ACh EC20; 0% = ACh EC20, 100% = maximal ACh; 360,000 compounds, 0.088% hits; activation, % at 3 µM; in the data active = activation above about 19%, passing the limit was not always enough
Target sequence (P11229 whole entry, looked up): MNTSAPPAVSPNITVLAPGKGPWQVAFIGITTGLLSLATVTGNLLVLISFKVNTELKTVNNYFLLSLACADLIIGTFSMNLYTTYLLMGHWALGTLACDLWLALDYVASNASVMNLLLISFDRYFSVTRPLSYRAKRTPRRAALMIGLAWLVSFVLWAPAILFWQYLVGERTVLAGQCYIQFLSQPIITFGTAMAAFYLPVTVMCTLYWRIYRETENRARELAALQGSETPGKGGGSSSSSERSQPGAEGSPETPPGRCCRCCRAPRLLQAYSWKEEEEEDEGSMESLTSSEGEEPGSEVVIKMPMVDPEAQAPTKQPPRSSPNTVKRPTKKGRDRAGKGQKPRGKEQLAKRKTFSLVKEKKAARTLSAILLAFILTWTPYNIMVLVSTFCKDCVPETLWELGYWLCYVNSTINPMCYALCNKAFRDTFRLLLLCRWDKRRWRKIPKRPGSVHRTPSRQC
CHO-K1 Ca antag – M1 antagonist counterscreen hit in parental CHO-K1 cells; ATP-induced calcium, Fluo-8 fluorescence; inhibition, % at 3 µM; 360,000 compounds, 0.6% hits; AID 602250;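 active = inhibition above a per-plate cutoff, the plate's mean sample inhibition plus 3 SD, cut at about 24% in these data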
M1 ag parental – counter-screen for M1 agonists: effect in parental CHO-K1 cells | AID 602248 | Fluo-8 calcium fluorescence; scaled to maximal ATP response, vehicle zero | 360,000 compounds, 0.48% hits | activation, % at 3 µM; in the data active = activation above about 15%;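 also: untransfected CHO-K1 host cells lacking M1 receptor as counterscreen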
CHRM1 agonist – human M1 muscarinic receptor agonism; CHO-K1 hM1, Fluo-8 calcium fluorescence, agonist mode; 0% DMSO, 100% acetylcholine EC100; activation, % at 3 µM; 360,000 compounds, 0.33% hits;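 active = activation above the run's mean compound activation plus 3 SD, cut at about 16% in these data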;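 also: peak over basal fluorescence ratio within a 140 s kinetic read after compound addition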
M1 PAM parental – M1 PAM counterscreen hit in parental CHO-K1 cells. 360,000 compounds, 0.02% hits. activation, % at 3 µM. ATP EC20, Fluo-8 calcium fluorescence; 0% at ATP EC20, 100% at ATP max;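 active = activation above the run cutoff, the mean activation of all test compounds plus 3 SD, cut at about 40% in these data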;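 also: peak over basal fluorescence ratio in a 140 s read after ATP addition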
CHRM1 antagonist – antagonists of human M1 muscarinic receptor. 360,000 compounds, 1.3% hits. CHO-K1 hM1, Fluo-8 calcium fluorescence, ACh EC80 antagonist. AID 588852. inhibition, % at 3 µM;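 active = percent inhibition above its own plate's cutoff, namely the mean of that plate's compound wells plus 3 SD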;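 also: peak over basal fluorescence ratio during 140 s after agonist addition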
Numbers stand for hits; 0 = inactive; - = no result shown; ! = not confirmed by another sample. Most compounds without a hit are left out; they make up all but 2.3% or so of the library.

SMILES	M1 PAM	CHO-K1 Ca antag	M1 ag parental	CHRM1 agonist	M1 PAM parental	CHRM1 antagonist
Cc1cccc(OCC(=O)Nc2ccc3oc(=O)ccc3c2)c1	0	0	19	0	0	0
CCN1CCN(c2ccc(NC(=O)c3ccc(Cl)c(S(=O)(=O)N4CCCC4)c3)cc2)CC1	0	0	0	0	0	99
CC(NC(=O)C1CCN(S(=O)(=O)c2cc([N+](=O)[O-])ccc2Cl)CC1)c1ccccc1 (centres undefined)	0	0	0	0	0	0
COc1ccc(Cc2nnc(NC(=O)c3ccc(F)cc3)s2)cc1OC	0	29.4	0	0	0	0
N=c1c2c(n(Cc3ccc(Cl)c(Cl)c3)c3c1CCC3)CCCC2	0	0	0	0	0	0
O=c1[nH]c(=S)[nH]c2c1[C@H](CCc1cccc(Cl)c1)O[C@H](C1CCCC1)C2	-	0	0	-	40.6	-
O=S(=O)(c1ccccc1C(F)(F)F)N1CCN(c2ncnc3sccc23)CC1	0	0	17	0	0	29
COc1cc(/C=N\NC(=O)c2ccc(-c3ccccc3)cc2)cc(Br)c1O	0	0	0	0	0	0
CC(=O)Nc1ccc(N2C(=O)c3cccc4c(O)ccc(c34)C2=O)cc1	0	0	40.6	98.0	0	38.9
S=C1N(c2ccccc2)C(c2ccc(Cl)cc2)N2CCCN12 (centres undefined)	0	0	0	0	0	96
COc1ccc2nc(C)cc(SCC(=O)O)c2c1	0	24!	0	0	0	0
CN(C)[C@H]1CCN([C@H]2CS(=O)(=O)N[C@@H]2COCc2ccccc2)C1	0	0	0	0	0	0
Cc1cccc(C)c1-n1nnnc1C(c1cccc2ccccc12)N1CCN(C/C=C/c2ccccc2)CC1 (centres undefined)	0	0	0	0	0	0
Cc1ccc2c(C)c(C(=O)N3CCN(C4CCS(=O)(=O)C4)CC3)oc2c1C (centres undefined)	0	0	0	0	0	0
O=C(Nc1ccc(N2CCCC2)cc1)c1cc(Cl)ccc1Cl	0	0	0	0	0	36.0
COC(=O)c1ccc(CN2CCN(C3CCCCC3)C(CCO)C2)cc1 (centres undefined)	0	0	0	0	0	60
COc1cccc(OC)c1C(=O)Nc1nc2ccc([N+](=O)[O-])cc2s1	0	0	0	0	0	0
COC(=O)[C@@]1(C(C)C)N=C(c2cc(OC)c(OC)c(OC)c2)[C@]2(O1)C(=O)N(C)c1ccc(Br)cc12	-	0	0	-	0	-
O=C(Nc1ccccn1)c1ccc2c(c1)S(=O)(=O)c1ccccc1C2=O	0	0	0	0	0	0
Cc1csc2ncnc(N3CCN(C(=S)Nc4ccc(C(F)(F)F)cc4)CC3)c12	0	0	0	0	0	42.9
CC(C)c1ccc(CN2CCC(Oc3ccc(C(=O)N4CCCC4)cc3)CC2)cc1	0	0	0	0	0	81
CCOc1ccccc1NC(=O)N1CCC(NC(=O)C2CCCCC2)CC1	0	0	0	0	0	0
CC1Cn2c(nnc2-c2ccc(F)cc2)S1 (centres undefined)	0	26	0	0	0	0
CC(C)c1cc(CNC(=O)c2cc(COc3cncc(Cl)c3)on2)on1	0	0	16	0	0	0
CS(=O)CSc1nc2c(cc1C#N)CCCC2 (centres undefined)	0	0	0	0	0	95
SMILES	M1 PAM	CHO-K1 Ca antag	M1 ag parental	CHRM1 agonist	M1 PAM parental	CHRM1 antagonist
CCOc1cccc(C(=O)N2CCCCC2c2cccnc2)c1 (centres undefined)	0	0	0	0	0	0
COc1ccc(C(C(=O)NCC2CCCO2)N(C(=O)CNC(=O)c2cccs2)c2ccccc2)cc1OC (centres undefined)	0	24	0	0	0	0
CN(Cc1ccccc1)C(=O)c1cccc(NC(=O)Cc2ccc(NC(=O)C3CCCN(C(=O)C4CCC4)C3)cc2)c1 (centres undefined)	0	0	0	0	0	0
C[C@H]1CN([C@@H](C)CO)C(=O)CCCn2nncc2CO[C@@H]1CN(C)Cc1ccc(-c2ccccc2)cc1	0	0	0	0	0	37
CCN(CC)CC#CCC(O)(c1ccccc1)c1ccccc1	0	0	0	0	0	93.4
COc1cccc(Cn2nnc(C(=O)Nc3cc(C)ccc3OC)c2N)c1	0	26	0	0	0	0
Cc1ccc(OCCCCn2ccnc2)c([N+](=O)[O-])c1	0	0	0	0	0	0
CC1=C/C(=C\C=C(C#N)C#N)N(C)c2ccccc21	0	0	27.4	21.7	0	0
Cc1ccc(S(=O)(=O)N2C[C@H]3n4c(=O)ccc(=O)n4C[C@H](OC(=O)NCc4ccccc4F)[C@@]3(O)C2)cc1	0	0	0	0	0	0
O=C(NC(=S)NNC(=O)c1ccccc1O)c1ccc([N+](=O)[O-])cc1	0	0	0	0	0	0
CC(C)(C)OC(=O)N1CCC[C@H]1C(=O)N/N=C/c1ccc2ncccc2c1	0	0	0	0	0	0
CC1CCN(C2=C(NS(=O)(=O)c3ccc(Cl)cc3)C(=O)c3ccccc3C2=O)CC1	0	0	0	0	0	0
O=C(NCc1ccccc1)c1ccc(CN2CCC(Cc3ccccc3)CC2)cc1	0	0	26.8	0	0	0
CC(C)=CCc1cc(-c2oc3cc(O)cc(O)c3c(=O)c2O)ccc1O	0	0	0	0	0	0
CCC1=NN(C(=O)COc2ccccc2)C(O)(c2ccc(Br)cc2)C1 (centres undefined)	0	0	21.5	0	0	0
CC(O)(c1ccc(F)c(F)c1)c1nc(-c2ccncc2)cs1 (centres undefined)	0	0	0	0	0	0
COc1ccc(S(=O)(=O)N2CCOCC2)cc1NC(=O)c1cccc(Cl)c1	0	0	0	0	0	0
Cc1sc2ncnc(N3CCC(C(=O)NNC(=O)COc4ccccc4F)CC3)c2c1C	0	0	0	0	0	0
CCc1ccccc1-n1nnnc1SCC(=O)Nc1cc(C)on1	0	0	0	0	0	0
CC1CCN(CCCOc2ccc(OCc3ccccc3)cc2)CC1	0	0	0	0	0	43.4
O=C(N/N=C/c1ccccc1)c1ccc(N2CCOCC2)c([N+](=O)[O-])c1	0	0	0	0	0	0
Cc1cccc2c(=O)c(C(=O)NCCc3ccccc3)c[nH]c12	0	0	0	0	0	30.5
COc1ccccc1-c1noc2c1C(=O)N(Cc1cn(-c3ccccc3OC)nn1)CC2	-	0	0	-	0	-
CCCn1c(=O)c(C(=O)NCc2ccncc2)c(O)c2ccccc21	0	29.3	0	0	0	0
CN1CCC(C2(O)c3ccccc3CCc3ccccc32)CC1	0	0	0	0	0	57
CN(CC(=O)Nc1ccc(F)cc1)C(=O)COc1ccccc1Cc1ccccc1	0	0	0	0	0	0
O=C(Nc1ccc(N2CCOCC2)cc1)c1cccc(S(=O)(=O)N2CCCC2)c1	0	0	0	0	0	34
O=C(C1CC(c2ccc(F)cc2)=NO1)N1CCN(c2ccccc2)CC1 (centres undefined)	0	0	0	0	0	47
CCOC(=O)C1CCCN(S(=O)(=O)c2ccc(NC(C)=O)cc2)C1 (centres undefined)	0	0	0	0	0	0
COc1ccc(-c2sc3cc4c(cc3c2-c2ccc(OCCN3CCCCC3)cc2)OCO4)cc1	0	0	0	0	0	0

From PubChem
